Measurements published in PubChem BioAssay AID2549 (National Center for Advancing Translational Sciences (NCATS), 2010).
The whole screen tested about 240,000 compounds, of which about 1,300 (0.54%) were called active. Roughly 1% stayed inconclusive and do not appear here. Many of the other results were omitted from the sample, so actives are more common in it than they were. Unmarked numbers belong to inactive results. The call rests on the fitted dose curve; in most records, active means well fitted inhibition curve with a large enough effect; inconclusive means small, poorly fitted or top-dose-only effect; inactive means flat fitted curve, though single readings scatter.

target: ATP-dependent DNA helicase Q1 (Homo sapiens) (UniProt P46063); test: qHTS Assay for Inhibitors of RecQ-Like Dna Helicase 1 (RECQ1); conditions: RECQ1 DNA unwinding, red fluorescence kinetic read; series mostly up to 57.3 µM; activity, negative = inhibition: at the top concentration; further: nearly all actives have a fitted effect of over 30% in size
Sequence (P46063 whole entry, looked up): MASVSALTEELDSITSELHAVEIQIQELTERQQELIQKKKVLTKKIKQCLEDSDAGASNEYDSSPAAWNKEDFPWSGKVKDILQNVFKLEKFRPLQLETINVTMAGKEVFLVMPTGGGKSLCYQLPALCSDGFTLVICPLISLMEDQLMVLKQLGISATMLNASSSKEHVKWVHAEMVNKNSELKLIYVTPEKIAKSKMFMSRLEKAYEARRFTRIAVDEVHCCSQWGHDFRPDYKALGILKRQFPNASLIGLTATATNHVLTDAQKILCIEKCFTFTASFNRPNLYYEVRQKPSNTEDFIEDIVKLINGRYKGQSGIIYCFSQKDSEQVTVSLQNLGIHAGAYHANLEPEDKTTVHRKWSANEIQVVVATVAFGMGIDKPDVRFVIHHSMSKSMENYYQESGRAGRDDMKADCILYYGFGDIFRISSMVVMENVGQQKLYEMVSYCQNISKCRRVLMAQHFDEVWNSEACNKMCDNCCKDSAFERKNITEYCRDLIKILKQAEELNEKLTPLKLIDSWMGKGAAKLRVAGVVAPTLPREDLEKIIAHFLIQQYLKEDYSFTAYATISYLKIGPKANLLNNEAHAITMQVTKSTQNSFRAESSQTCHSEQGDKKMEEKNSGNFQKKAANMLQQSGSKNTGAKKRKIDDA
Excerpt: Survival of cells and the faithful propagation of the genome depend on elaborate mechanisms of detecting and repairing DNA damage. Treatment of advanced cancer relies on radiation therapy or chemotherapy, which kill cancer cells by causing extensive DNA damage. It is often found, that cancer cells develop resistance to therapy through enhanced activity of DNA repair functions; this has led to an increased interest in developing drugs that interfere with DNA repair, which could sensitize cancer cells to conventional therapy.
This validation qHTS assay pertains to human RECQ1, which is important in resolving abnormal DNA structures formed during replication or homologous recombination. Shutting down the expression of RECQ1 leads to chromosomal instability and higher radiation sensitivity in cultured cells.
The validation assay was a fluorescence quenching based kinetic qHTS for RECQ1 Helicase DNA unwinding. The activity was measured as ATP-dependent separation of a 20-bp DNA duplex extended by 30-nt single-stranded tails (forked duplex). The forked DNA substrate was tagged with rhodamine fluorophore (carboxytetramethyl rhodamine, TAMRA) and BHQ-2 (Black Hole Quencher 2) dark quencher. Strand separation results in an increase in the fluorescence of TAMRA (excitation 525 nm, emission 598 nm). This substrate construct operates in a red-shifted region where very few compound library members have been noted to fluoresce (PubChem AIDs 593 and 594). An additional feature of the assay is the inclusion of 2.5 ug/ml poly (dIdC), to reduce interference by compounds such as DNA intercalators, a major source of false inhibitors.
Opher Gileadi, Structural Genomics Consortium, University of Oxford
Screening Center PI: Austin, C.P.
Screening Center: NIH Chemical Genomics Center [NCGC]
Three uL of reaction buffer (25 mM Tris-HCl (pH 8.0), 5 mM NaCl, 2 mM MgCl2, 1mM DTT, 0.01% Tween- 20, and 2.5 ug/ml poly(dI-dC), including enzyme (50 nM RECQ1T1), were dispensed into a 1536-well Greiner black assay plate via solenoid-valve based nanoliter dispensers. Compounds (23 nl each in columns 5-48) and control (23 nl each in column 2 as dose-response) were transferred via a Kalypsys pintool equipped with a 1536-pin array. The plates were incubated for 15 min at room temperature, and then 1 ul of substrates (200 nM DNA and 2 mM ATP, final concentrations) was added to start the reaction. The plate was transferred into a ViewLux high-throughput CCD imager where the reaction progress was measured in a discontinuous kinetic mode (two reads spaced 2 hours apart, with intermediate room temperature incubation of the covered assay plate) by using standard red-fluorescence optics (excitation filter 525 nm, emission filter 598 nm). Enzyme-free and vehicle (DMSO) controls were included for signal normalization.
Potency means the concentration at half of the fitted maximal effect.

Row | Structure (SMILES) | activity, negative = inhibition | Potency | outcome
1 | CCOc1ccc(NC(=O)CCC(=O)N/N=C/c2ccc([N+](=O)[O-])s2)cc1 | 4.95% | – | –
2 | O=C1c2cccnc2C(=O)N1Cc1cccs1 | – | – | inactive
3 | O=C(O)c1ccc(/C=N/NC(=S)NCc2ccccc2)cc1 | -5.09% | – | –
4 | Cc1ccc(S(=O)(=O)Oc2ccc(/C=N/NC(=O)c3c(Cl)cnn3C)cc2)cc1 | -2.22% | – | –
5 | Cc1ccccc1-c1nnc(SCC(=O)NCc2ccc3c(c2)OCO3)n1C | -1.82% | – | –
6 | Cn1c2ccccc2c(=O)c2c(O)cccc21 | -0.553% | – | –
7 | O=C(COC(=O)CCC(=O)c1cccs1)NCc1ccco1 | – | 7.94 µM (active) | –
8 | O=C1c2cccc(OCC(=O)N3N=C(c4cccs4)CC3c3ccc(F)cc3)c2CCN1Cc1ccccc1 (stereo not given) | -5.93% | – | –
9 | CCOC(OCC)OCC | -9.69% | – | –
10 | Cc1cccc(C2c3[nH]c4ccccc4c3CCN2C(=O)c2cc(-c3cccn3C)n[nH]2)n1 (stereo not given) | -1.43% | – | –
11 | O=C1C[C@@H](c2ccc3ccccc3c2)N1S(=O)(=O)c1ccccc1[N+](=O)[O-] | -3.07% | – | –
12 | O=C(Nc1nnc(SCc2ccccc2)s1)c1ccco1 | 7.11% | – | –
13 | O=C1CSC(=S)N1/N=C/c1ccc(O)c([N+](=O)[O-])c1 | – | 25.1 µM (active) | –
14 | CC(C)(C)c1cc(C(=O)N/N=C/c2ccc([N+](=O)[O-])s2)n[nH]1 | 6.11% | – | –
15 | Nc1nc(SCc2ccccc2Cl)n[nH]1 | -13.7% | – | –
16 | CCOc1ccc(/C=C2\SC(=S)N(NC(=O)c3ccncc3)C2=O)cc1OC | – | – | inactive
17 | C/C(=N\NC(=S)NCc1ccccc1)C1CCCCC1 | -13% | – | –
18 | COc1cccc(-c2cc(=O)c3cc(NC(=O)c4ccc(C)cc4)ccc3[nH]2)c1 | – | – | inactive [at 81.1 µM]
19 | O=C1N/C(=C/c2cccn2-c2ccccc2)C(=O)N1c1cccc(Cl)c1 | – | – | inactive
20 | O=C(O)c1ccc(/C=C2/SC(=S)N(c3cccc(C(F)(F)F)c3)C2=O)cc1 | 8.17% | – | –
21 | C=CCn1c(SCc2csc(C)n2)nc2scc(-c3ccc(C)o3)c2c1=O | -1.43% | – | –
22 | CN(C(=O)COC(=O)c1cc(-c2ccco2)nc2ccccc12)C1CCS(=O)(=O)C1 (stereo not given) | – | 14.1 µM (active) | –
23 | Cc1ccc(-c2nc(SCC(=O)Nc3ccccc3OC(F)F)c3c(C)c(C(=O)O)sc3n2)cc1 | – | 25.1 µM (active) | –
24 | Cc1ccc(OCC(=O)Nc2nnc(-c3ccco3)s2)cc1 | 0.109% | – | –
25 | COc1cc(C(F)(F)F)c(C(=O)N(C)c2ccc(Cl)cc2)cn1 | -4.86% | – | –

Row | Structure (SMILES) | activity, negative = inhibition | Potency | outcome
26 | O=C1c2ccccc2C(=O)N1Cc1cc(-c2ccccc2Cl)no1 | – | 31.6 µM (active) | –
27 | COc1ccc(C2CC(O)(c3ccccc3)Oc3cc(C)cc(C)c32)cc1 (stereo not given) | -17% | – | –
28 | CCS(=O)(=O)C1=NSC2=NC(=O)/C(=C\c3cc(C)n(-c4cccc(OC)c4)c3C)C(=N)N21 | 3.29% | – | –
29 | OC(CCl)CCl | -12.1% | – | –
30 | O=C(c1cc2c(s1)CCC2)N1CCN(c2ccccc2)CC1 | – | 11.2 µM (active) | –
31 | COC(OC)c1ccnc(SCc2ccccc2Cl)n1 | -7.6% | – | –
32 | Cc1cccc(-n2nc3c(c2NC(=O)c2ccc(Br)o2)CSC3)c1C | – | 35.5 µM (active) | –
33 | Cc1ccc(C)c(SCc2nc3sc(C(=O)O)c(C)c3c(=O)[nH]2)c1 | – | – | inactive
34 | CCOC(=O)C1=NO[C@@]2(C=C(Br)C(=O)[C@H]3O[C@H]32)C1 | – | 28.2 µM (active) | –
35 | CC1CCCC(NC(=O)COC(=O)[C@@H]2CC(O)CN2S(=O)(=O)c2ccc3c(c2)OCCO3)C1C (stereo not given in full) | -3.5% | – | –
36 | Cc1noc(C)c1-c1ccc2ncnc(NC(C)c3ccco3)c2c1 (stereo not given) | 2.54% | – | –
37 | Oc1cc(O)c2c(c1)OC(c1ccc(O)c(O)c1)C(O)C2 (stereo not given) | – | 14.1 µM (active) | –
38 | CC(O)[C@@H](N)C(=O)O (stereo not given in full) | -2.11% | – | –
39 | Cn1cccc1/C=C1\SC(=O)N(CC(=O)Nc2ccc(F)cc2)C1=O | – | – | inactive
40 | C=CCOC(=O)C(=C)C | -0.151% | – | –
41 | COc1ccc(-c2ccc(C3C4C=CCCC4(C)C(=O)N3Cc3ccccc3)c(F)c2)cc1OC (stereo not given) | -11% | – | –
42 | Cc1cc(Cl)ccc1NNC(=O)c1snnc1C | -2.2% | – | –
43 | O=C(CSc1ncn[nH]1)NCc1ccc2c(c1)OCO2 | -11.6% | – | –
44 | CCC1=NN2C(=N)/C(=C/c3cc(C)n(-c4ccccc4)c3C)C(=O)N=C2S1 | 16.2% | – | –
45 | S=c1[nH]c2ccccc2c2ccccc12 | – | – | inactive
46 | CCC1(CC)C(=O)C2=C3C1[C@H](C(=O)OC)C=C(C(=O)OC)C[C@H]3[C@H]1C(=O)N(Cc3ccccc3)C(=O)[C@H]1[C@H]2C (stereo not given in full) | – | – | inactive
47 | Cc1cs/c(=N\N=C\c2ccc(O)cc2)n1Cc1ccco1 | -8.6% | – | –
48 | O=C(CSC1=Nc2ccccc2C2=NC(CC(=O)NCc3ccco3)C(=O)N12)NCc1ccco1 (stereo not given) | – | – | inactive
49 | COc1ccc(NC(=O)Cn2c(=O)n(Cc3ccco3)c(=O)c3ccccc32)cc1 | -4.47% | – | –
50 | COC(=O)C(CC(C)C)NS(=O)(=O)c1cc(Br)ccc1Br (stereo not given) | 0.664% | – | –
